This is one part of a sample in which hits are shown more often than they occur.
Pf Dd2 inh = Plasmodium falciparum Dd2 growth inhibition. P. falciparum Dd2 growth, SYBR Green, 72 h. Potency, µM (top dose mostly 28.9 µM), hits mostly inhibitors. 4.3% of 120,000 active; active = well fitted inhibition curve with a large enough effect; also: nearly all actives have a fitted effect of over 65% in size
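Infected erythrocytes (Dd2, 0.3% parasitemia, 2.5% hematocrit final) are added to compound in RPMI-1640/Albumax II medium, grown 72 h at 37C in low oxygen, then lysed with saponin/Triton-X containing SYBR Green and read by fluorescence.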
Each line names hits and unclear results; the compound was inactive in the other large screens.

COc1ccccc1CC(=O)N1CCCc2ncc(C(=O)N3CCCC[C@@H]3Cc3ccccc3)cc21	Pf Dd2 inh 7.9µM
COCCCNC(=O)Cn1cnc2sc(C)c(S(=O)(=O)N3CCN(c4ccccc4OC)CC3)c2c1=O	none
CC(C)CNC(=O)c1cc(C2CC2)nc2onc(C3CCCNC3)c12 (stereo unspecified)	none
O=C(NCC1CCCO1)c1cnc2c(c1)N(Cc1ccccc1)CCC2 (stereo unspecified)	none
CN(CCc1ccccc1)C(=O)c1cc2c(s1)CCN(C(=O)c1ccc(Cl)cc1)C2	none
CC(=O)N1CCc2c(sc3c2c(=O)n(Cc2ccccc2)c(=O)n3Cc2ccc(Cl)cc2)C1	none
CCOc1cc(=O)n2c(c1C(=O)Nc1ccc(F)c(Cl)c1)CCCC2	none
Cn1nc(C(=O)N2CCCC(CN3CCCC3)CC2)c2ccccc21 (stereo unspecified)	Pf Dd2 inh 3.16µM
OC[C@@H]1O[C@H](CNCc2ccc(F)cc2)[C@H](N2CCCC2)[C@@H]1O	none
COCc1nc(NCCCc2c(C)noc2C)cc(C2CC(N)C2)n1 (stereo unspecified)	none
CC1CCN(S(=O)(=O)c2ccc3c(c2)oc(=O)n3CC(=O)O)CC1	none
CN1C(=O)C2(CCN(C(=O)c3cccc(F)c3)C2)c2ccccc21 (stereo unspecified)	none
CCc1ncc2c(N3CC4CCC(C3)N4CC(F)(F)F)nc3ccccc3n12	Pf Dd2 inh 3.2µM
Cc1ccc(CCNC(=O)c2cc3sccc3n2Cc2ccc(C)cc2)cc1	none
CC1CCN(C(=O)CSc2nc3c([nH]c4ccccc43)c(=O)n2-c2ccccc2)CC1	none
COC(=O)[C@@H](Cc1cccnc1)NC(=O)[C@H]1CN(C(=O)c2cccnc2)CCN1S(=O)(=O)c1ccccc1	none
CN(C)c1ccc(CN2CCC3(CC2)COc2ccccc2C(=O)N3)cc1	Pf Dd2 inh 1.12µM
CCOc1ccccc1NC(=O)CSC1=Nc2ccccc2C2=NC(CC(=O)NC3CCCCC3)C(=O)N12 (stereo unspecified)	Pf Dd2 inh 11µM
COc1ccc(C(=O)N2CC[C@@H](CC(=O)O)[C@@H](CCN3CCCN(C(C)=O)CC3)C2)cc1	none
O=C1COc2ccc(-c3cn[nH]c3)nc2CN1Cc1ccccc1	none
CNC(=O)N1CCC(C2CCN(S(=O)(=O)c3cnc[nH]3)C2)CC1 (stereo unspecified)	none
CS(=O)(=O)N1C[C@@H]2C[C@H]1C(=O)N(Cc1ccc(OC(F)(F)F)cc1)c1ccccc1O2	none
O=C(c1cccc(F)c1)N1CCC2(CC1)C(=O)NN=C2c1ccccn1	none
Cc1ccc(-n2c(SCC(N)=O)nc3c([nH]c4ccccc43)c2=O)cc1	none
COc1cccc(CN2CC[C@@]3(O)CCNC[C@H]3C2)c1OCCCn1ccnc1	Pf Dd2 inh 4µM
COc1ccc(-c2nc(-c3c(C)noc3C)cc3cc(C(C)C)oc23)cn1	Pf Dd2 inh 8.91µM
COCc1nc2nc(-c3ccccc3)c(-c3ccccc3OC)cc2n1C	none
O=C1CO[C@H]2CCN(CCCc3ccccc3)CC[C@@H]2N1c1ccccc1	none
COCCN1CC(CO)C2(CCN(C(=O)Cc3ccccc3OC)CC2)C1 (stereo unspecified)	none
CN1CCC2(C1)CN(Cc1ccccc1)c1ccc(C(=O)NCC3CC3)cc12 (stereo unspecified)	none
CCC(C)NC(=O)CSc1nc2n[nH]c(C)c2c(=N)n1-c1ccc(C)c(Cl)c1 (stereo unspecified)	none
CC(=O)N1CCC([C@@H]2CN(C(=O)CCCc3ccccc3)C[C@H]2CO)CC1	none
COc1cc2nc(NCc3ccc(C)cc3)n3nc(-c4ccccc4)nc3c2cc1OC	Pf Dd2 inh 0.1µM
CS(=O)(=O)N1CCC(C2CCN(C3CCOCC3)C2)CC1 (stereo unspecified)	none
COc1cc2nc(NCCc3cccc(C)c3)n3nc(-c4ccccc4)nc3c2cc1OC	Pf Dd2 inh 0.5µM
CCc1ccc(OCC2c3cc(OC)c(OC)cc3CCN2C(=O)Cc2ccc(OC)c(OC)c2)cc1 (stereo unspecified)	Pf Dd2 inh 8.91µM
COc1ccccc1N1CCCc2ncc(C(=O)Nc3cccc(F)c3)cc21	none
O=C(O)CCC1CCN(C(=O)c2ccccc2Cl)CC1	none
O=C(c1ccsc1)N1CCC2(CC1)CC(N(Cc1ccccc1)C1CC1)CCO2 (stereo unspecified)	none
CC(C)Oc1ccc2c(NC(=O)CN3CCOCC3)nn(CC(F)(F)F)c2c1	none
CCOc1ccccc1CN1CCC2(CCN(C(=O)c3ccc(OC)cc3)CC2)Oc2ccccc21	none
CCOC(=O)c1[nH]c(C)c(CCC(=O)N2CCN(c3ccc(Cl)cc3)CC2)c1C	Pf Dd2 inh 3.5µM
C[C@@H]1CN(C(=O)c2cnc3sccn3c2=O)C[C@@]1(O)C1CCC1	none
Cc1cccc(OCC(=O)c2ccc3c(c2)N(C(C)C(=O)Nc2ccccc2)C(=O)CO3)c1C (stereo unspecified)	none
COCCC(=O)N1CCC2(CC1)NCCc1c2[nH]c2ccc(OC)cc12	none
CC(=O)N1CCN(C(=O)C[C@@H]2c3nc(NC(=O)C4CCCCC4)sc3C[C@@H]3[C@](C)(CO)[C@H](O)CC[C@]32C)CC1	none
COc1ccc(C(=O)N2CCC3(CC2)C(=O)Nc2ccccc23)cc1	none
Cc1ccc2nc(CO[C@H]3CN(Cc4ccc(C(F)(F)F)cc4)C[C@H]3F)[nH]c2c1	Pf Dd2 inh 8.91µM
O=C(Nc1ccc([C@H]2OCC(=O)N(Cc3ccc(F)cc3)[C@@H]2CO)cc1)c1ccco1	none
CCSc1nc(-c2ccccc2F)nc2c1Cc1c(CO)cnc(C)c1O2	none
Cc1cc(C)cc(-n2c(SCC(=O)NCc3ccc(F)cc3)nc3c([nH]c4ccccc43)c2=O)c1	Pf Dd2 inh 11.2µM
O=C(Nc1c(C(=O)N2CCN(c3ccccc3)CC2)oc2ccccc12)c1ccc(Br)o1	Pf Dd2 inh 10µM
CC(=O)Nc1ccc(S(=O)(=O)Nc2nc3n(n2)C(c2ccccc2)C=C(c2ccc(Cl)cc2)N3)cc1 (stereo unspecified)	none
COc1ccc(F)cc1C(C(=O)O)N1CCCN(c2ncccn2)CC1 (stereo unspecified)	none
CC(=O)N1CC2(Cc3ccccc31)CN(C(=O)c1ccc(C)cc1)C2	none
Cc1cccc(C(=O)N2CCC3(CC2)OCC(C(=O)NCC(C)C)N3C(=O)c2cccc(C)c2)c1 (stereo unspecified)	none
CCOC(=O)C1=C(C)N=C2SC=C(CC(=O)NC3CC3)N2C1c1ccccc1C (stereo unspecified)	none
CCN(Cc1cccc(OCCO)c1)CC1CCCN(CCc2cccc(OC)c2)C1 (stereo unspecified)	Pf Dd2 inh 10µM
O=C(C1COc2ccccc2O1)N(Cc1cccnc1)c1nc2ccc(Cl)cc2s1 (stereo unspecified)	none
COCC(=O)NC[C@H]1OC[C@@H](NCc2ccccc2F)[C@@H]1O	none
Cc1ccc(C(=O)N2CCCCCCNC(=O)[C@@H]3C[C@@H](c4nc(-c5cnccn5)no4)C[C@@H]32)s1	none
Cn1cc(C#N)cc1C(=O)N1CCC2(CCC(=O)N(CCc3cnc[nH]3)C2)CC1	none
COc1ccc(N2Cc3c(NCc4ccc5c(c4)OCO5)ncnc3N(C)CC2=O)cc1	none
CCOC(=O)c1cc(-c2ccccc2)n(CCC(=O)Nc2ccc(C)cc2Cl)c1C	none
CC(C)NC(=O)Nc1ccc([C@H]2OCC(=O)N[C@@H]2CO)cc1	none
C=CCN(Cc1ccccc1OC)C(=O)c1cnc2ccccn12	none
Cc1cccc(NC(=O)c2c(NC(=O)c3ccco3)sc3c2CCC(C)C3)c1 (stereo unspecified)	none
Cc1ccc(NC(=O)C2CCN(C(=O)c3ncn4c3COC(c3ccc(F)cc3)C4)CC2)c(F)c1 (stereo unspecified)	none
